Screens from PubChem BioAssay.
Rows were chosen to be rich in hits. Some 11% of all compounds tested hit in one or more screens of this group.
HPGD inh: qHTS Assay for Inhibitors of HPGD (15-Hydroxyprostaglandin Dehydrogenase) | purified HPGD, NADH fluorescence kinetic, PGE2 substrate | Potency, µM, inactives show top-dose activity change, negative = inhibition, hits mostly inhibitors | 150,000 tested, 4.3% active | AID 894, 2007; further: potency means the concentration at half of the fitted maximal effect
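NADH formation kinetics: reaction with 30 uM PGE2 and 1 mM NAD+ (final), 20 nM enzyme, Tris-HCl pH 8 with Tween 20, after 15 min compound preincubation at room temperature. Fluorescence change, last versus first of five reads.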
ALDH1A1 block: qHTS Assay for Inhibitors of Aldehyde Dehydrogenase 1 (ALDH1A1) | Aldehyde dehydrogenase 1A1 (Homo sapiens), P00352 | Purified ALDH1A1, NADH fluorescence, propionaldehyde substrate | Potency, µM (series often up to 75.3 µM), without a hit: top-dose activity, negative = inhibition, most hits filed as inhibitors | 220,000 tested, 7.3% active | AID 1030, 2008;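 further: potency means the concentration at half of the fitted maximal effect; plate controls were no enzyme wells and a reference inhibitor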
Target sequence (P00352 whole entry, looked up): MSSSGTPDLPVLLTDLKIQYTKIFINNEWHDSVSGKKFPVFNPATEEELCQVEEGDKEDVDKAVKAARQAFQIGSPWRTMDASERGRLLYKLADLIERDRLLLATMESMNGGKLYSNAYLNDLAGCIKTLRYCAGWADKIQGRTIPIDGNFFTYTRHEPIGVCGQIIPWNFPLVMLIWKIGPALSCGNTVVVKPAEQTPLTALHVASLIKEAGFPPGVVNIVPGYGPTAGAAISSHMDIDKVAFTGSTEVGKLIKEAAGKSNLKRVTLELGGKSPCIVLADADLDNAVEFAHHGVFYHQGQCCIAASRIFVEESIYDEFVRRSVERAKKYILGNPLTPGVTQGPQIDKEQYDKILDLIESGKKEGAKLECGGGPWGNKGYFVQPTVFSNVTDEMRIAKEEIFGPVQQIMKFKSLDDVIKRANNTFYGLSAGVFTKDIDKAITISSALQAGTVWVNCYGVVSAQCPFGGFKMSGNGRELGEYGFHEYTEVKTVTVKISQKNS
PNC inhibitor: High Content Assay for Compounds that inhibit the Assembly of the Perinucleolar Compartment | activity change (PNC), negative = inhibition, % at 10 µM | 140,000 tested, 3.1% active | PC3M PTB-GFP, PNC prevalence imaging, 16 h; hits give low values;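 active means readout at or below -70, meaning at least 70% loss of cells showing the perinucleolar compartment, a nuclear body marking cancer cells; inconclusive means readout between -30 and a set limit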;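 further: plate controls were DMSO wells for no effect and camptothecin positive control wells for full effect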
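Compounds are pinned in duplicate onto adhered PC3M cells stably expressing GFP-tagged PTB and incubated 16 h at 37 C. Cells are then fixed, nuclei stained with Hoechst, and PNC-positive cells counted.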
Starred values were filed as active, the others as inactive; ? = inconclusive; . = not tested or not shown; [ ] = dose if it differs, or a comment. Unless noted, the call rests on the fitted dose curve; in most records, active means well fitted inhibition curve with a large enough effect (not every such curve was filed as active); inconclusive means small, poorly fitted or top-dose-only effect, or another doubt; inactive means no such curve, though single readings can be large or run the other way. Unless noted, on the % scale 0 is the no-effect control and ±100 the full control effect.

SMILES	HPGD inh	ALDH1A1 block	PNC inhibitor
CCNc1nc(NCC)nc(SCCOC(=O)COc2ccc(Cl)cc2Cl)n1	-27.9%	-0.3%	-28.1
O=C(Cc1ccccc1[N+](=O)[O-])Nc1ccc2c(c1)OCCO2	0.4%	-1.5%	-28.7
C/C(=N\NS(=O)(=O)c1ccc(C)cc1)c1ccc(Br)s1	-10.2%	?	24.1
N[C@@H](C(=O)O)c1ccc(C(=O)O)cc1	-6.8%	-0.6%	.
COc1ccc(OCc2n[nH]c(=S)o2)cc1	?	10µM*	?
Cc1ccsc1C(=O)N/N=C/C=C/c1ccccc1[N+](=O)[O-]	-13.3%	?	?
O=C(NCc1cccnc1)C(=O)NCC(c1ccco1)N1CCN(c2ccccc2)CC1 (centres undefined)	-5.2%	?	16.2
Cc1noc(C)c1CSc1ncnc2sc(C)c(C)c12	-29.9%	-3.8%	-3.5
O=C(NC(=S)Nc1nc(-c2cccc3ccccc23)cs1)c1cc2ccccc2o1	-13.5%	20µM*	-1.9
O=C1C2CC=CCC2C(=O)N1c1ccc(N2CCN(c3ccccn3)CC2)c([N+](=O)[O-])c1 (centres undefined)	.	17.8µM*	.
Cc1cc(C)cc(OCc2nnc(SCC(=O)N3CCN(c4ccccc4)CC3)o2)c1	-15.9%	?	?
O=c1cc(-c2ccccc2)oc2c(O)c(O)ccc12	3.16µM*	3.98µM*	.
O=C(Nc1c(C(=O)Nc2cccc3ccccc23)cnn1-c1ccccc1)c1ccco1	-4.6%	4.2%	?
Cc1cc(C)n2nc(/C(C#N)=C/c3ccccn3)c(C#N)c2n1	.	14.1µM*	.
COc1ccccc1C(=O)C1CCCN(C(=O)c2cc(CC(C)C)nc(C)n2)C1 (centres undefined)	.	-5.5%	.
CCN(CC)c1ccc(NC(=O)c2cccc(OC)c2)c(C)c1	-5.7%	-9.3%	?
Cc1ccc(C(=O)N2CCN(CCNC(=O)C(=O)NC(C)C)CC2)cc1	.	0.7%	.
Cc1cc(C(=O)c2ccccc2)c(NC(=O)CCl)s1	?	2.51µM*	?
O=C(O)c1cccc(COc2ccccc2Cl)c1	?	0.6%	-17.2
Cn1cc(-c2nc3cnc(Oc4cccc(Cl)c4)nc3n(C3CC3)c2=O)c2ccccc21	.	8.7%	.
S=C(NCc1ccccc1Cl)NC1CCCC1	-26.1%	11.1%	-88.3*
O=S(=O)(c1ccc(Cl)s1)N1CCC(Cc2ccccc2)CC1	-17.9%	12.6%	?
Cc1ccc(SCCC(=O)OCn2nnc3ccccc3c2=O)cc1	.	15µM*	.
O=C(Nc1cc(S(=O)(=O)N2CCOCC2)ccc1N1CCCCC1)c1cc(-c2ccccn2)nc2ccccc12	.	7.08µM*	.
COc1ccc(-n2c(COc3ccccc3)nnc2SCC(N)=O)cc1	0.9%	0.4%	-19.5
SMILES	HPGD inh	ALDH1A1 block	PNC inhibitor
O=C(NCc1cccs1)O[C@H]1C[C@H]2CC[C@@H]1C2	-3.7%	4.1%[13.5 µM]	.
C=CCNC(=O)c1onc(CSc2ccccc2)c1C(=O)O	-15.5%	0.8%	43.6
O=C(Cn1ccccc1=O)c1cccs1	-5.9%	-7.2%	-8.1
C/C(=C\C(=S)Nc1ccccc1)Nc1ccccc1	15.8µM*	5.4%	?
O=C1NC(c2cn(-c3ccccc3)nc2-c2cccs2)C(C(=O)c2cccnc2)C(O)(C(F)(F)F)N1 (centres undefined)	0.4%	?	15.8
COc1ccc(CNC(=O)c2ccc3c(=O)n(CCCN4CCCC4=O)c(=S)[nH]c3c2)cc1	.	28.2µM*	.
O=C(NCc1cccnc1)C(=O)NCC(c1ccco1)N1CCN(c2ccccc2F)CC1 (centres undefined)	-11.1%	11.2µM*	?
O=C(COC(=O)CCCNC(=O)c1ccc(Cl)cc1)NCc1ccccc1Cl	?	4.47µM*	22.0
C/C(=N\NC(=O)C1(C)CC1(Br)Br)c1ccc([N+](=O)[O-])cc1 (centres undefined)	.	-3.2%	.
CCOC(=O)c1ccc(N2C(=O)CC(SCC(N)C(=O)OCC)C2=O)cc1 (centres undefined)	-7.8%	3.55µM*	16.3
COCc1cc(C)nc(SCC(=O)Nc2ccccc2C)c1C#N	-18.9%	2.3%	16.6
OCCC1CN(CCCn2cccn2)CCN1Cc1ccccc1 (centres undefined)	.	-8.4%	.
Cc1ccsc1C(=O)C1CCCN(Cc2cc(F)ccc2-n2cccn2)C1 (centres undefined)	.	-3.2%	.
CCOC(=O)c1c(C)cc(O)c(C=O)c1O	-9.8%	-13.5%	.
C=CCOC(=O)C1=C(C)NC(=S)NC1c1cccs1 (centres undefined)	-6.9%	2.24µM*	-6.2
CCN(CC)S(=O)(=O)c1ccc(N2CCCCC2)c(NC(=O)/C(C#N)=C/c2ccc(OC)cc2)c1	-18.1%	?	-9.7
